Screens (PubChem BioAssay)
AMA1 RON2 block: AMA1-RON2 (P. falciparum) interaction inhibition; 360,000 compounds, 0.2% hits; AlphaScreen AMA1-biotinylated RON2 peptide binding; Potency, µM (top dose mostly 58.2 µM), without a hit: at the highest dose activity change, negative = inhibition, usual class: inhibitors;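 further: potency means the concentration at half of the fitted maximal effect; 0% = vehicle wells and -100% = peptide control; nearly all actives have a fitted effect of over 45% in size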
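AMA1 (3D7) with his tag at 25 nM final met compounds first, then biotinylated RON2 peptide at 25 nM; detection used donor plus acceptor beads, 10 µg/mL apiece, read by AlphaScreen after 30 min at room temperature.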
Pf growth 48h: inhibits P. falciparum growth in the first generation, 48 h | P. falciparum luciferase growth in erythrocytes, 48 h | Potency, µM (highest dose often 28.7 µM), for the others: at the top dose activity change, negative = inhibition, usual class: inhibitors | AID 504832 | 310,000 compounds, 5.9% hits; further: potency means the concentration at half of the fitted maximal effect; on the % scale 0 is the no-effect control and ±100 the full control effect
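Cell-based growth assay: transgenic P. falciparum expressing firefly luciferase, cultured in red cells within RPMI 1640 containing 0.5% w/v Albumax, 24 mM bicarbonate and gentamycin. A drop in luciferase activity indicates inhibition.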
Cycloheximide cs: counter-screen hit for Shiga toxin inhibitors, cycloheximide. AID 2314. 300,000 compounds, 12% hits. cell reporter, cycloheximide protein synthesis inhibition counterscreen. max response, %; in the data active means max response mostly above about 13%, no sharp cut-off; inactive means mostly below about 14%; further: read at 38.3 µM for the half of the compounds with a filed dose; 0% is about no effect
Pf growth 96h: P. falciparum growth inhibition at 96 hours; Potency, µM (top dose mostly 28.7 µM), without a hit: at the highest dose activity change, negative = inhibition, hits mostly inhibitors; AID 504834; 320,000 compounds, 6.9% hits; P. falciparum luciferase reporter growth, 96 h; further: potency means the concentration at half of the fitted maximal effect; on the % scale 0 is the no-effect control and ±100 the full control effect
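Two-generation exposure (96 h) targets delayed-death phenotype. Reporter parasites carrying integrated firefly luciferase, in red cells at 2% hematocrit and 0.05% parasitemia final, kept at 37 C, 5% CO2; luminescence loss indicates inhibition.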
Shiga inhibitor: Shiga toxin inhibition; Vero cells, Shiga toxin protein synthesis inhibition reporter; inhibition, % at 38.7 µM; 290,000 compounds, 9.2% hits; in the data active means inhibition mostly above about 28%, no sharp cut-off; inactive means mostly below about 43%; further: 0% is about no effect
HCV inhibitor: HCV inhibition; Huh7.5.1 HCVcc-Cre infection, luciferase reporter, 44 h; Potency, µM (titrated, usually from 41.8 µM), for the others: at the highest dose activity change, negative = inhibition, usual class: inhibitors; 340,000 compounds, 3.4% hits; AID 651820; further: potency means the concentration at half of the fitted maximal effect; on the % scale 0 is the no-effect control and ±100 the full control effect
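Cells (1,000/well) were plated 4 h before compound, then infected with HCVcc-Cre virus (~0.5 moi). After 44 h further culture, infection was read as luciferase luminescence following a 15 min substrate incubation at room temperature.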
An asterisk follows results filed as active; i = inactive; ? = inconclusive; / = no result given; ! = not confirmed by another sample; [ ] = dose if it differs, or a comment. An excerpt weighted towards active compounds, which were near 21% of everything screened. Unless noted, the call rests on the fitted dose curve; in most records, active means well fitted curve in the direction sought with a large enough effect; inconclusive means small, poorly fitted or top-dose-only effect, or another doubt; inactive means no such curve, though single readings can be large; an effect the other way counts as inactive or inconclusive.

SMILES	AMA1 RON2 block	Pf growth 48h	Cycloheximide cs	Pf growth 96h	Shiga inhibitor	HCV inhibitor
Cc1nc(CCNC(=O)C2CCC(=O)N(CCc3cccc(F)c3)C2)sc1C (configuration not stated)	18%	9%	-1	15µM*	-2	-1%
COc1ccc(NC(=O)c2cc(-c3ccccc3)on2)cc1OC	-1%	49%	7	-9%	/	12%
CCO[C@@H]1OC(C(=O)O)=C[C@H](c2cn(C(C)=O)c3ccccc23)[C@H]1CCCO	-4%	/	/	/	/	14%
O=C1CSC(c2ccccc2Cl)N1 (configuration not stated)	6%	-6%	-4	8%	13	26%
COCCn1c(SCC(=O)Nc2ccc(C(N)=O)cc2)nc2c([nH]c3ccccc32)c1=O	0%	21%	-2	1%	-7	-2%
CCC(=O)c1cc(-c2nc3ccccc3n2C)n(C)c1	-20%	13%	1	/	13	-13%
CC1CCN(C2=NC(=O)/C(=C/c3ccccc3F)S2)CC1	9%	2%[0.00184 µM]	38*	32%	68*	-17%
O=c1[nH]c(C2CCN(S(=O)(=O)c3cccc(Cl)c3)CC2)nc2c1nnn2Cc1ccccc1	-12%	?	-7	21%	10	14%
CCCCNC(=O)/C=C/c1cccs1	-4%	34%	33*	-24%	48*	6%
COc1cccc(CN2CC(C(=O)NCCCn3cccn3)CCC2=O)c1 (configuration not stated)	3%	-3%	-4	28%	20	4%
Cc1ccsc1C(=O)NNC(=O)C1C2C=CC(C2)C1C(=O)O (configuration not stated)	45%	145%	121*	11%	96*	-22%
Cc1c(C(=O)N2CCN(Cc3ccccc3)CC2)oc2c1C(=O)CCC2	-1%	-7%	2	23%	2	4%
O=c1c2c3c(sc2n(CCN2CCCC2)c(=O)n1Cc1ccco1)CCCCC3	-17%	?	5	4%	-21	10µM*
Cc1ccc(S(=O)(=O)N2CCCCC2)cc1NC(=O)Cc1cccs1	-5%	/	/	/	/	-15%
Cc1nc2cc(N3CCN(C)CC3)c(NC(=O)Cc3ccccc3)cc2c(=O)n1Cc1ccccc1	-4%	10µM*	90*	-7%	55*	-27%
O=C(Nc1nccs1)c1ccc(Cl)s1	128%	/	20*	64%	67	0%
Cc1cc(Nc2ccc(O)cc2)ccc1N	/	?	/	?	/	13%
c1ccc(CN(CC2=NCCN2)c2ccccc2)cc1	1%	-25%	-2	12µM*!	-6	1%[8.37 µM]
O=C(Nc1cccc(C(F)(F)F)c1)c1cc(-c2ccco2)on1	12%	35%	8	-15%	15	3%
COc1ccc(CCNC(=O)[C@H](C)N2C(=O)N3CCc4c([nH]c5ccccc45)[C@@]3(C)C2=O)cc1	-4%	?	-2	?	-3	4.5µM*
CCN(CC)C(=O)CSc1ccc(C(F)(F)F)cc1[N+](=O)[O-]	-7%	5%	-3	-3%	1	-10%
CCn1c(SCc2cc(=O)[nH]c3ccccc23)nc2c1c(=O)n(C)c(=O)n2C	15%	/	/	/	/	5%
O=Cc1ccc(C(=O)OCC(=O)NCc2ccco2)cc1	9%	/	/	/	/	13%
Cc1c(C(=O)N2CCC[C@H]2CO)oc2c(F)cccc12	0%	22%	24*	15µM*	36*	-17%
Cc1cc(C)nc(Nc2n[nH]c(-c3ccccc3C)n2)n1	-2%	70%	42*	?	100*	15%
SMILES	AMA1 RON2 block	Pf growth 48h	Cycloheximide cs	Pf growth 96h	Shiga inhibitor	HCV inhibitor
COc1ccc(CN2C(=O)c3cccnc3C2=O)cc1S(=O)(=O)NC(C)C	27%	14%	-2	7%	-9	14%
CCCCn1c(SCC(=O)OC)nc2c1c(=O)n(C)c(=O)n2C	-4%	-5%	-5	-5%[5.75 µM]	-17	5%
CNc1nc(SCc2ccccc2Cl)nc2c1CCCC2	51%	13µM*	10	15µM*	12	7.1µM*
COc1ccccc1NS(=O)(=O)c1cc(NC(=O)C2CC2)ccc1N1CCOCC1	/	?	2	12µM*	18	/
Cc1ccc(-n2nc3c(Cl)nnc(C)c3c2C)cc1	7%	0.41µM*	-5	0.33µM*	15	0%
CCOc1ccccc1N(CC(=O)NC(C)(C)C)C(=O)CCC(=O)Nc1nccs1	3%	?	-3	0%	/	-6%
Cc1ccccc1NC(=O)NCc1ccccn1	11%	/	/	/	/	7%
CCOC(=O)/C(C#N)=C/c1ccc(SC)cc1	-5%	18%	27	?	34	16%
COc1ccc(-n2c(SCC(N)=O)nc3sc4c(c3c2=O)CCC4)cc1	-12%	7%	4	-5%	8	10µM*
Cn1cc(O)nc1NC(=O)Nc1cccc(Cl)c1	/	39%	/	-13%	/	/
CC[C@@]1(C(=O)OC)N[C@H](CN(C)C(=O)c2ccc(F)cc2)[C@@H]2C(=O)N(Cc3ccccc3)C(=O)[C@@H]21	8%	/	/	/	/	16%
COC(=O)c1sccc1NC(=O)C1C2C=CC(C2)C1C(=O)O (configuration not stated)	-3%	8%	-6	17%	-2	23%
O=C(Cc1cccs1)NCc1cccs1	-4%	16%	13	/	39	3%
COc1ccc(NC(=O)CN(C)CC(=O)Nc2sc3c(c2C#N)CCC3)cc1	101%	?	/	9.3µM*	/	-15%
COc1ccc(/C=N/NC(=O)c2cnccn2)c(OC)c1OC	44%	40%	20	18%	16	7%
COc1ccc(Cl)cc1-c1ccc(C(=O)O)s1	/	/	24	/	i	/
CC(C)c1nnc(NC(=O)c2cccnc2)s1	-18%	105%	31*	41%	29	25%
Cc1cccc(-c2nnc3sc(-c4ccccc4)nn23)c1	-11%	14%	4	2.3µM*	5	?
Cc1c(C(=O)N/N=C/c2ccccc2)[nH]c2ccc(Cl)cc12	6%	4%	27*	?	41*	?
